This note sets out measurements from PubChem BioAssay (NCI).

Among the test systems are SR leukemia; RPMI-8226 leukemia; OVCAR-8 ovarian; OVCAR-4 ovarian; SK-OV-3 ovarian; IGROV1 ovarian; OVCAR-3 ovarian; HS 578T breast; NCI/ADR-RES ovarian.
Common to all, as to test: NCI-60 one-dose screen, 48 h (100 = growth as untreated, 0 = no growth, -100 = all killed)
What all share (conditions): 10 µM unless noted

Structures are written as SMILES. “And” between values parts separate entries of the source, which are not always exact repeats. Equal entries are not always repeated. About 83,000 compounds went through this panel and 20% of them were active in at least one assay; those are over-represented in the sample as a whole.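 How to read the values: 0–100, growth inhibition (40 = 60% inhibited); 0, no net growth; -100 to 0, cell death (-40 = 40% of starting cells died; -100 = all dead).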 Where a structure was tested more than once in an assay, its records may differ in their call. The source made the active and inactive calls. Rule for the calls: active = growth percent below 10; inactive = the rest.

As for `O=C(O)c1ccc2c(c1)C(=O)c1ccccc1C2=O`, the growth in the assay with SR leukemia was 86.4% (inactive); in the assay on RPMI-8226 leukemia, 102% (inactive); with OVCAR-8 ovarian, 98.9% (inactive); in the assay on OVCAR-4 ovarian, 96.7% (inactive); in the assay on SK-OV-3 ovarian it was 98.8% (inactive); in the assay with IGROV1 ovarian it was 116% (inactive). Further, the growth was 99.3% (inactive) in the assay on OVCAR-3 ovarian, 95.6% (inactive) in the assay on HS 578T breast and 105% (inactive) in the assay with NCI/ADR-RES ovarian.

`OC(c1cc(-c2ccc(C(F)(F)F)cc2)nc(C(F)(F)F)c1)C1CCCCN1` (configuration not stated): the growth in the assay on SR leukemia is -37.6% (active) and -57.5% (active) and -38.9% (active); in the assay on RPMI-8226 leukemia, -35.4% (active) and -61.4% (active) and -21% (active); with OVCAR-8 ovarian, -57.7% (active) and -54.5% (active) and -34.4% (active); in the assay with OVCAR-4 ovarian, -6.94% (active) and -29.6% (active) and 39.1% (inactive); in the assay with SK-OV-3 ovarian, 24.4% (inactive) and 39.9% (inactive) and 86.2% (inactive); in the assay with IGROV1 ovarian, -25.6% (active) and -92.4% (active) and 30.5% (inactive). Also, the growth was -70.3% (active) and -68.3% (active) and 8.69% (active) in the assay on OVCAR-3 ovarian; -3.8% (active) and -53.8% (active) and 48.9% (inactive) with HS 578T breast; -31.5% (active) and -50% (active) and 25% (inactive) in the assay with NCI/ADR-RES ovarian.

Consider `O=C/C=C/c1ccc([N+](=O)[O-])cc1`, for which the growth in the assay on SR leukemia was 87.1% (inactive); in the assay on RPMI-8226 leukemia it was 102% (inactive); with OVCAR-8 ovarian, 100% (inactive); with OVCAR-4 ovarian, 104% (inactive); in the assay with SK-OV-3 ovarian, 89.5% (inactive); with IGROV1 ovarian, 101% (inactive). Also, the growth was 104% (inactive) in the assay on OVCAR-3 ovarian, 100% (inactive) in the assay with HS 578T breast and 99.6% (inactive) in the assay on NCI/ADR-RES ovarian.

On to `CN(C)c1ccc(/C=C/c2cc[n+](C)c(/C=C/c3ccc(N(C)C)cc3)c2)cc1`, for which the growth in the assay on SR leukemia was -34.3% (active); in the assay on RPMI-8226 leukemia, -26.4% (active); in the assay with OVCAR-8 ovarian, 5.17% (active); in the assay on OVCAR-4 ovarian, 19.9% (inactive); in the assay with SK-OV-3 ovarian, 7.83% (active); in the assay on IGROV1 ovarian it was 11% (inactive). For the same molecule, the growth in the assay with OVCAR-3 ovarian was 20.5% (inactive); in the assay on HS 578T breast it was 32.9% (inactive); in the assay on NCI/ADR-RES ovarian, 58.8% (inactive).

For the molecule `O=C(Nc1ccc(Cl)c(Cl)c1)Nc1ccccc1O`, the growth in the assay on SR leukemia is 87% (inactive); with RPMI-8226 leukemia, 18.8% (inactive); in the assay on OVCAR-8 ovarian it was 67.1% (inactive); in the assay on OVCAR-4 ovarian, 67.1% (inactive); in the assay on SK-OV-3 ovarian, 89.2% (inactive); with IGROV1 ovarian, 72.7% (inactive). For the same molecule, the growth is 79.6% (inactive) with OVCAR-3 ovarian, 106% (inactive) in the assay on HS 578T breast and 63.8% (inactive) in the assay on NCI/ADR-RES ovarian.

Consider `CN(C)c1ccc2cc3c(cc2c1)Oc1ccccc1N3.[Cl][Zn][Cl]`, for which the growth with SR leukemia was 12.5% (inactive); in the assay on RPMI-8226 leukemia it was 48.9% (inactive); in the assay on OVCAR-8 ovarian it was 70.2% (inactive); with OVCAR-4 ovarian, 64% (inactive); in the assay with SK-OV-3 ovarian, 106% (inactive); with IGROV1 ovarian, 78.5% (inactive). The values for the growth in the assay on OVCAR-3 ovarian, in the assay on HS 578T breast and in the assay with NCI/ADR-RES ovarian were 17.6% (inactive), 106% (inactive) and 86.2% (inactive), respectively.

For the molecule `O=C(NOC(=O)c1ccccc1)c1ccccc1`, the growth with SR leukemia was 84.5% (inactive); with RPMI-8226 leukemia, 75.7% (inactive); in the assay with OVCAR-8 ovarian, 119% (inactive); with OVCAR-4 ovarian, 105% (inactive); with SK-OV-3 ovarian it was 109% (inactive); in the assay with IGROV1 ovarian, 107% (inactive). Also, the growth in the assay on OVCAR-3 ovarian is 115% (inactive); in the assay on HS 578T breast it was 83.5% (inactive); in the assay with NCI/ADR-RES ovarian it was 93.7% (inactive).

`Nc1ccc(C(=O)/C=C/c2ccccc2)cc1`: the growth in the assay on SR leukemia was 46.9% (inactive); with RPMI-8226 leukemia, 43% (inactive); in the assay on OVCAR-8 ovarian, 102% (inactive); in the assay with OVCAR-4 ovarian, 105% (inactive); in the assay with SK-OV-3 ovarian, 110% (inactive); in the assay with IGROV1 ovarian, 90.4% (inactive). The growth is 75.2% (inactive) in the assay with OVCAR-3 ovarian, 106% (inactive) with HS 578T breast and 101% (inactive) in the assay with NCI/ADR-RES ovarian.

Consider `Cc1cc(C)c([I+]c2c(C)cc(C)cc2C)c(C)c1`, for which the growth with SR leukemia is -49.1% (active); in the assay with RPMI-8226 leukemia, -8.17% (active); in the assay with OVCAR-8 ovarian it was -60.3% (active); in the assay with OVCAR-4 ovarian, -44.8% (active); with SK-OV-3 ovarian, -26.4% (active); with IGROV1 ovarian, -47.6% (active). Also, the growth was -44.9% (active) in the assay with OVCAR-3 ovarian, 20.5% (inactive) in the assay on HS 578T breast and 78% (inactive) in the assay on NCI/ADR-RES ovarian.

As to `CCCCCCCCCCCC1=NCCCN1CCCC`, the growth is 57.6% (inactive) in the assay with SR leukemia; 93.4% (inactive) in the assay with RPMI-8226 leukemia; 101% (inactive) with OVCAR-8 ovarian; 101% (inactive) in the assay with OVCAR-4 ovarian; 102% (inactive) with SK-OV-3 ovarian; 105% (inactive) with IGROV1 ovarian. Besides, the values for the growth with OVCAR-3 ovarian, with HS 578T breast and in the assay on NCI/ADR-RES ovarian were 104% (inactive), 112% (inactive) and 96.8% (inactive), respectively.

As to `Clc1ccc(Cc2nc3ccccc3s2)cc1`, the growth was 84.4% (inactive) with SR leukemia; 101% (inactive) with RPMI-8226 leukemia; 102% (inactive) with OVCAR-8 ovarian; 91% (inactive) with OVCAR-4 ovarian; 91.7% (inactive) with IGROV1 ovarian; 98.1% (inactive) with OVCAR-3 ovarian. In addition, the values for the growth with HS 578T breast and in the assay on NCI/ADR-RES ovarian were 100% (inactive) and 94.9% (inactive), respectively.

For `CN=C(N)N/N=C(\c1ccccc1)c1ccc(Br)cc1`, the growth with SR leukemia is -15.2% (active); in the assay with RPMI-8226 leukemia, 27.5% (inactive); in the assay on OVCAR-8 ovarian, 1.03% (active); in the assay on OVCAR-4 ovarian it was 42.1% (inactive); in the assay with SK-OV-3 ovarian, -1.99% (active); in the assay with IGROV1 ovarian, -7.13% (active). For the same molecule, the growth in the assay on OVCAR-3 ovarian is 2.68% (active); in the assay with HS 578T breast it was 18.4% (inactive); with NCI/ADR-RES ovarian, 9% (active).

On to `O=C1C=CC(=O)N1c1cc(Cl)c(Cl)cc1Cl`, for which the growth was 81.5% (inactive) in the assay with SR leukemia; 99.8% (inactive) in the assay with RPMI-8226 leukemia; 102% (inactive) in the assay on OVCAR-8 ovarian; 98.8% (inactive) in the assay with OVCAR-4 ovarian; 91.6% (inactive) in the assay on SK-OV-3 ovarian; 93.7% (inactive) in the assay with IGROV1 ovarian. The growth in the assay with OVCAR-3 ovarian is 111% (inactive); in the assay on HS 578T breast, 137% (inactive); with NCI/ADR-RES ovarian, 104% (inactive).

Regarding `CC1CC(C)(C)OB(OC(C)CC(C)(C)OB2OC(C)CC(C)(C)O2)O1` (configuration not stated), the growth in the assay on SR leukemia was 96.9% (inactive); in the assay on RPMI-8226 leukemia it was 100% (inactive); in the assay on OVCAR-8 ovarian, 102% (inactive); with OVCAR-4 ovarian, 111% (inactive); in the assay with IGROV1 ovarian it was 107% (inactive); in the assay with OVCAR-3 ovarian, 76.6% (inactive). For the same molecule, the growth in the assay on HS 578T breast was 121% (inactive); in the assay with NCI/ADR-RES ovarian it was 101% (inactive).

As for `CCCCCCCCCCCCN1C(C)=CS/C1=C\C=C\c1scc(C)[n+]1CCCCCCCCCCCC`, the growth with SR leukemia was -4.71% (active); in the assay with RPMI-8226 leukemia, -11.3% (active); in the assay with OVCAR-8 ovarian, -8.26% (active); in the assay on OVCAR-4 ovarian it was 34.2% (inactive); with SK-OV-3 ovarian, 50.3% (inactive); in the assay on IGROV1 ovarian, 42.8% (inactive). Further, the growth was 31.9% (inactive) in the assay on OVCAR-3 ovarian, 76.6% (inactive) with HS 578T breast and 68% (inactive) in the assay with NCI/ADR-RES ovarian.

On to `CC(O)C(O)C(O)C(O)C(O)C(=O)NNc1ccccc1` (configuration not stated), for which the growth in the assay with SR leukemia is 49.7% (inactive); with RPMI-8226 leukemia it was 99.1% (inactive); with OVCAR-8 ovarian, 96.4% (inactive); in the assay with OVCAR-4 ovarian, 96.5% (inactive); with SK-OV-3 ovarian it was 99.5% (inactive); in the assay with IGROV1 ovarian it was 80% (inactive). In addition, the growth in the assay with OVCAR-3 ovarian was 99.4% (inactive); in the assay on HS 578T breast, 91.2% (inactive); with NCI/ADR-RES ovarian it was 84.2% (inactive).
